Bioassay records (PubChem BioAssay)
G9a inh: blocks human histone lysine methyltransferase G9a | G9a H3K9 monomethylation, AlphaScreen, 2 h | Potency, µM (doses to about 102 µM), for the others: at the top dose activity, negative = inhibition, actives largely listed as inhibitors | Q96KQ7 | hit rate 8.8% among 350,000; note: % is set by controls: 0 for no effect and ±100 for the full control effect; nearly all actives have a fitted effect of over 75% in size
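AlphaScreen detection with an anti-monomethyl H3K9 antibody quantified product after a 2 h room-temperature reaction containing 500 nM biotinylated H3K9 peptide, 20 µM SAM and 20 nM enzyme, which had been preincubated 15 min with compound.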
GLS inhibitor: glutaminase GLS (human) inhibition; O94925; GLS enzymatic activity, qHTS titration; Potency, µM (doses to about 45.5 µM), for the others: at the top dose activity change, negative = inhibition, usual class: inhibitors; hit rate 0.21% among 410,000; AID 624170; note: % is set by controls: 0 for no effect and ±100 for the full control effect
Target sequence (O94925 whole entry, looked up): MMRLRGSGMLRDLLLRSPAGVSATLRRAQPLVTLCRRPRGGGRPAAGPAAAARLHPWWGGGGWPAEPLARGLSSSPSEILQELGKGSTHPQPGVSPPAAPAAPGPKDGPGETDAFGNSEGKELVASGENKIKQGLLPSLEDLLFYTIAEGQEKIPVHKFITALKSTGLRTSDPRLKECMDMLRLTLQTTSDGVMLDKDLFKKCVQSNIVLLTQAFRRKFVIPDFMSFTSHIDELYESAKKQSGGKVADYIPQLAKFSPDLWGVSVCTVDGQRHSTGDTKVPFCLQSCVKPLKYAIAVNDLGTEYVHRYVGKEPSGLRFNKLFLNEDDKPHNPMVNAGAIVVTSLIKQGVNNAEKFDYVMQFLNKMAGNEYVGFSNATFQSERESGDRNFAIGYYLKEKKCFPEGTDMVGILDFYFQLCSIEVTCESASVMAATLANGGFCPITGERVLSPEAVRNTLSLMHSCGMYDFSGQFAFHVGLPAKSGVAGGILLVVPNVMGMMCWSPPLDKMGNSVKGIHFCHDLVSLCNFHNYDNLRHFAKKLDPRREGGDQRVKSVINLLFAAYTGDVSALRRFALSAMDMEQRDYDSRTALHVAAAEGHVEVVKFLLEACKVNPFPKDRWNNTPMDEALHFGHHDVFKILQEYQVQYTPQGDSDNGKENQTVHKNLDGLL
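Glutamate formation by hKGA was monitored fluorometrically using coupled glutamate oxidase, HRP and Amplex Red. Substrate was added as 1 mM L-glutamine solution; incubation was 30 min at RT after an initial read.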
HP1b binding inh: inhibitors of HP1-beta chromodomain binding to methylated histone tails | Potency, µM (top dose mostly 114 µM), inactives show at the highest dose activity change, negative = inhibition, usual class: inhibitors | P83916 | AlphaScreen HP1-beta / biotin-H3K9me3 peptide binding | hit rate 0.56% among 390,000 | AID 540317; note: nearly all actives have a fitted effect of over 70% in size
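HP1-beta protein (50 nM final) preincubated 30 min at room temperature with biotinylated H3(1-18)K9me3 peptide (50 nM) in PBS pH 7.4, 0.01% Tween-20, then compound added for 30 min. AlphaScreen streptavidin donor/nickel chelate acceptor beads (10 ug/mL final), 30 min dark, luminescence read.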
JMJD2A Tudor inh: inhibitors of human JMJD2A Tudor domain; AlphaScreen JMJD2A-Tudor / H3K4me3 peptide binding; Potency, µM (top dose mostly 114 µM), without a hit: at the top dose activity change, negative = inhibition, actives largely listed as inhibitors; hit rate 4.4% among 390,000; AID 504339; note: % is set by controls: 0 for no effect and ±100 for the full control effect; nearly all actives have a fitted effect of over 50% in size
L3MBTL1 block: L3MBTL1 (human) inhibition; Q9Y468; AlphaScreen L3MBTL1–H3K9me1 peptide binding; Potency, µM (titrated, usually from 57.1 µM), for the others: top-dose activity, negative = inhibition, actives largely listed as inhibitors; hit rate 0.66% among 230,000; AID 485360; note: % is set by controls: 0 for no effect and ±100 for the full control effect; nearly all actives have a fitted effect of over 60% in size
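AlphaScreen proximity signal between nickel-chelate acceptor and streptavidin donor beads (final 10 ug/mL) reports binding of 50 nM L3MBTL1 to 75 nM biotin-H3 K9me1 peptide; complex incubated with compounds 30 min at room temperature; cefsulodin titration as control.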
BAZ2B block: inhibitors of human BAZ2B bromodomain. Q9UIF8. AlphaScreen BAZ2B-H3K14Ac peptide displacement. Potency, µM (doses to about 114 µM), for the others: top-dose activity change, negative = inhibition, hits mostly inhibitors. hit rate 4.4% among 360,000. AID 504333; note: % is set by controls: 0 for no effect and ±100 for the full control effect; nearly all actives have a fitted effect of over 60% in size
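Compounds, titrated to a top concentration of 110 uM, were incubated 30 min at room temperature with preformed BAZ2B/acetyl-K14 H3 peptide complex (50 nM each). Proximity signal was measured by AlphaScreen after 20 min with beads.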
* marks the source's active call; other numbers are inactive results; ? = inconclusive; · = not tested or not shown; ! = not confirmed by another sample; [ ] = another dose, or the depositor's remark. In the library only some 10% were active in any assay of this set; here they are far more common. Calls come from the whole dose curve; as a rule, active = well fitted curve in the direction sought with a large enough effect; inconclusive = small, poorly fitted or top-dose-only effect, or another doubt; inactive = no such curve, though single readings can be large; an effect the other way counts as inactive or inconclusive. Potency is the fitted concentration of half-maximal effect.

SMILES	G9a inh	GLS inhibitor	HP1b binding inh	JMJD2A Tudor inh	L3MBTL1 block	BAZ2B block
NCC(O)C1CCCCCCC1 (stereo not given)	-9.7%[59 µM]	·	·	·	·	·
CCc1ccc(-c2cc(C)no2)cc1S(=O)(=O)NCc1ccco1	70.8µM*!	-1.7%	13.5%	-26.2%	·	?
CC1CCN(S(=O)(=O)c2ccc(NC(=O)CN3CCN(C)CC3)cc2)CC1	11.2µM*	14.9%	?	3.16µM*	4.8%	?
CCOc1cc(C(c2c(C)[nH]n(-c3ccccc3)c2=O)c2c(C)[nH]n(-c3ccccc3)c2=O)ccc1O	?	2.7%	?	50.1µM*	·	11.2µM*
CC(C)NC(=O)C(=O)NCCc1ccc(Cl)cc1	1.12µM*	-1.2%	7.8%	-19.7%	·	7.5%
Cc1ccc(S(=O)(=O)Nc2c(O)c3ccccc3oc2=O)cc1C	50.1µM*	0.3%	-0.8%	-1.4%	·	5.1%
O=C(Oc1cccc2cccnc12)c1ccccc1	42.7%[59 µM]	-11.3%	·	·	·	·
Cc1cc(C(=O)N/N=C/c2c(C)[nH]n(-c3ccccc3)c2=O)n[nH]1	-7.0%	35.3%	35.8%	50.1µM*	·	28.2µM*
CCOC(=O)N1CCN(CC(=O)NC(=O)Nc2ccc3c(c2)OCCO3)CC1	50.1µM*	1.1%	44.9%	-9.7%	12.4%	0.9%
O=C(Nc1cccc([N+](=O)[O-])c1)c1cnccn1	12.7%[59 µM]	-21.1%	16.7%	?	-9.2%	50.1µM*
Cc1ccc(OCCCCn2ccnc2C)c(C)c1	2µM*	51.6%	?	1µM*	-10.4%	22.4µM*
O=[N+]([O-])c1ccc(Oc2cc(NC3CCCCCCC3)c([N+](=O)[O-])cc2[N+](=O)[O-])cc1	39.8µM*	-13.8%	-3.3%	?	-13.1%	?
CC(=O)c1sc(NC(=O)CCS(=O)(=O)c2ccccc2)nc1C	51.2%	-18.1%	23.7%	-5.2%	·	-14.3%
COC(=O)c1ccc(Cn2nc(C(F)(F)F)cc2C)cc1	84.9%	-0.2%	71.2%	26.1%	7.0%	-0.4%[57.1 µM]
COc1cc(OC)c(OC)cc1/C=C1\CCC/C(=C\c2cc(OC)c(OC)cc2OC)C1=O	39.8µM*	-0.3%	31.6µM*	28.2µM*	·	28.2µM*
O=S(=O)(c1ccc(Br)cc1Cl)N1CCN(CCO)CC1	?	-2.1%	33.8%	-9.1%	2.8%	·
COc1ccc(C=C2NC(=S)NC2=O)cc1	·	1.2%	-6.1%	-30.3%	·	·
Nc1ccc(C(CC(=O)O)n2cccc2)cc1 (stereo not given)	?	2.0%	?	?	·	79.4µM*
COc1ccc(CNC(=O)Nc2ccc(C)c(C)c2)cc1	12.7%	8.9%	28.6%	-6.5%	43.1%[11.4 µM]	-23.1%
Cc1ccccc1NC(=S)N(Cc1ccccn1)Cc1ccccc1Cl	3.5%	3.5%	47.0%	-6.3%	6.4%	-23.5%
Cc1cc(C)c(OCCN(C)Cc2ccccc2)c(Br)c1	19.8%[59 µM]	-19.2%	53.6%	-0.4%	10.5%	6.2%
Cc1cc(C)nc(NC(=O)c2cc(-c3ccc(C)s3)nc3ccccc23)c1	63.8%[59 µM]	-2.3%	73.2%	34.0%	32.1%	24.2%
COc1ccc(/C=C/C(=O)OCC(=O)Nc2ccc(N3CCOCC3)cc2)cc1	29.5%	-5.4%	55.4%	-22.6%	·	-2.4%
Fc1cccc(Cl)c1/C=C/c1cnc2ccccc2n1	50.1µM*	-9.1%	28.1%	20.0%	·	5.3%
CCN(CC)S(=O)(=O)c1ccc(C(=O)NCc2n[nH]c(=S)n2-c2ccccc2OC)cc1	3.55µM*	2.1%	17.2%	22.4µM*	1.8%	-5.8%
SMILES	G9a inh	GLS inhibitor	HP1b binding inh	JMJD2A Tudor inh	L3MBTL1 block	BAZ2B block
CCN(CC(=O)Nc1c(F)cccc1F)C(=O)CCc1nc2sc3c(c2c(=O)[nH]1)CCCC3	1.6%[0.501 µM]	97.9%	-12.3%	?	?	50.1µM*
COc1cccc(C(c2nnnn2Cc2ccco2)N2CCN(Cc3ccccc3)CC2)c1OC (stereo not given)	-31.7%[12.7 µM]	-4.6%	28.1%	-10.5%	-19.3%	50.1µM*
O=C1NC(c2ccccc2)=C(c2ccc3ccccc3n2)C(c2ccccc2)N1 (stereo not given)	-24.9%	-10.8%	10.6%	?	-7.1%	-37.5%
O=C(CSc1nnc2c(n1)[nH]c1ccccc12)Nc1ccc(N2CCOCC2)cc1	·	3.5%	-0.1%	31.6µM*	57.1%	-30.7%
O=C(OCc1ccccc1)[C@@H]1COC(c2ccc(Br)cc2)=N1	44.9%	·	·	·	·	·
COCC(C)OC(=O)C(C#N)c1nc2ccccc2nc1N1CCN(Cc2ccccc2)CC1 (stereo not given)	44.7µM*	9.9%	-7.2%	-19.2%	-2.6%	?
CC1=C(C(=O)Nc2ccccc2)C(c2ccncc2)n2nc(SCc3ccccc3Cl)nc2N1 (stereo not given)	7.9%[59 µM]	6.4%	36.2%	-13.7%	·	6.3%
CCOc1cccc(C(=O)Nc2ccc(N(CC)CC)cc2)c1	8.91µM*	57.5%	?	25.1µM*	?	39.8µM*
O=C(Nc1cccc(Br)c1)c1ccc2nc(N3C(=O)CCC3=O)sc2c1	?	-15.4%	9.9%	-9.9%	-1.1%	-3.1%
COc1ccc(-c2ncccc2OC(=O)C23CC4CC(CC(C4)C2)C3)cc1OC	44.7µM*	19.5%	-4.7%	-28.6%	?	-6.2%
COc1ccc(-c2ccc(SCC(=O)c3cccs3)nn2)cc1OC	50.1µM*	-12.3%	5.3%	-13.5%	-2.1%	-23.1%
O=C(O)C(Cc1cn[nH]n1)=NO	6.31µM*	-3.2%	?	7.94µM*	8.3%	25.1µM*
Cc1cccc(OC(=O)c2cc(-c3ccc4c(c3)OCCO4)on2)c1	-3.3%[59 µM]	4.3%	45.0%	-4.0%	·	-4.3%
Cc1nc(S(=O)(=O)NC2CCCCC2)c(C#N)c(C)c1Cl	79.4µM*	-10.6%	-13.3%	-1.5%[11.4 µM]	11.1%	-24.4%
Cc1ccc2nc3c(nc2c1C)CCCC3	38.8%[0.501 µM]	5.7%	12.5%	-6.1%	·	10.1%
CCc1cccc(NC(=O)CCc2nc3cccnc3n2-c2ccccc2)c1	-7.1%[59 µM]	-8.0%	19.9%	-16.2%	·	-16.4%
CCCC12CN3CC(CCC)(CN(C1)C3c1c(C)[nH]c(=O)[nH]c1=O)C2=O (stereo not given)	-29.0%[59 µM]	-3.4%	54.0%	-9.4%	·	-24.3%
O=C(Nc1ccc(Br)cc1)C1CCCN1S(=O)(=O)c1ccc(F)cc1 (stereo not given)	2.3%[59 µM]	5.3%	74.4%	12.8%	·	9.9%
C[N+]1(C)CCN(C[C@@](O)(c2ccccc2)C2CCCCC2)CC1	·	-2.2%	·	·	·	·
Cc1cc(C)c2c(=O)cc(C(=O)Nc3sc4c(c3C(=O)NCC3CCCO3)CCCC4)oc2c1 (stereo not given)	-2.7%[59 µM]	12.0%	32.0%	-9.7%	·	-2.4%
CCNC(=O)/C(C#N)=C/c1c(N2CCN(c3ccc(OC)cc3)CC2)nc2c(C)cccn2c1=O	39.8µM*	-28.0%	?	20µM*	·	35.5µM*
O=C(c1ccccc1Br)N(Cc1ccccc1F)C1CCS(=O)(=O)C1 (stereo not given)	-1.4%[59 µM]	-4.9%	43.3%	-12.2%	·	-2.1%
